Laboratory results from PubChem BioAssay (NCATS).
Records with an inconclusive call do not appear. Where a call stands in place of a potency, no number is given. The source made the active and inactive calls. Unless noted, calls follow the shape of the full dose curve.

Experiments:
[1] = S16 Schwann cell PMP22 intronic element firefly luciferase assay (AID 624032; active = well fitted curve in the direction sought with a large enough effect; an effect the other way counts as inactive or inconclusive; also: nearly all actives have a fitted effect of over 30% in size)
Procedure, shortened: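 Rat S16 Schwann cells stably carrying firefly luciferase driven by a PMP22 intronic element, in 10% FBS, treated 24 h at 37 C. ONE-Glo luminescence normalized to PTC124 control and DMSO (0%); curves classed by r2, magnitude and activity.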

CP297 = assay: qHTS profiling for inhibitors of Plasmodium falciparum proliferation (AID 504749; active = well fitted curve in the direction sought with a large enough effect; an effect the other way counts as inactive or inconclusive; also: nearly all actives have a fitted effect of over 60% in size; also: potency is read from the fitted curve at half-maximal effect); conditions: P. falciparum in erythrocytes, SYBR Green DNA, 72 h; series mostly up to 28.7 µM
Procedure, shortened: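 Each compound contacts P. falciparum-infected red blood cells for 72 h at 37 C; lysis buffer (Tris, EDTA, saponin, Triton X, SYBR Green I) is added and fluorescence measured next morning; values normalized to controls.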

[2] = Cell Viability - BJ (AID 421); conditions: BJ fibroblast viability, qHTS;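 also: potency is read from the fitted curve at half-maximal effect; cells exposed to compound for 40 hours at 37 °C before readout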
Procedure, shortened: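 Quantitative HTS: ATP depletion in BJ cells after 40 hr compound exposure in complete culture medium, detected with CellTiter-Glo; AC50 from standard Hill fits.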

[3] = Cell Viability - Hek293 (AID 427;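 active = compounds whose dose-response curve shows a full or clear partial loss of cell viability, called from curve shape rather than a numeric limit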;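 also: potency is read from the fitted curve at half-maximal effect; cells exposed to compound for 40 hours at 37 °C before reading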); conditions: qHTS
Procedure, shortened: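 AC50 values derive from Hill-modelled concentration-response of ATP-based luminescence, normalized between DMSO-only and 100 uM tamoxifen controls. Cells were exposed in complete culture medium for 40 hr at 37 °C before detection.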

[4] = Cell Viability - HepG2 (AID 433); conditions: qHTS;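 also: potency is read from the fitted curve at half-maximal effect; cells exposed to compound for 40 hours; potency for ATP loss meaning cytotoxicity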
Procedure, shortened: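 ATP luminescence (CellTiter-Glo) after 40 h compound exposure, 37 °C, HepG2, 1500 cells/well, complete medium. Normalized: DMSO = basal, 100 uM tamoxifen = 100% inhibition. AC50 via standard Hill equation.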

[5] = Cell Viability - MRC5 (AID 434); conditions: MRC5 lung fibroblast viability, qHTS;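 also: potency is read from the fitted curve at half-maximal effect; cells exposed to compound for 40 hours at 37 °C; potency reflects cytotoxicity seen as loss of intracellular ATP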
Procedure, shortened: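 ATP luminescence read-out (CellTiter-Glo, 20 min RT) after 40 hr, 37 °C compound exposure of 1500 MRC5 cells/well. Data normalized to DMSO (basal) and 100 uM tamoxifen (100% inhibition); AC50 from standard Hill equation.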

[6] = Cell Viability - SK-N-SH (AID 435); conditions: SK-N-SH neuroblastoma cell viability qHTS; also: potency is read from the fitted curve at half-maximal effect
Procedure, shortened: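 CellTiter-Glo ATP luminescence, 20 min RT read; cells pre-plated 5 hr, compound 40 hr at 37 °C, 1500 cells/well, complete medium. Normalized DMSO = 0, 100 uM tamoxifen = 100% inhibition; Hill-fit AC50.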

[7] = Cell Viability - N2a (AID 540; active = well fitted curve in the direction sought with a large enough effect; an effect the other way counts as inactive or inconclusive; also: nearly all actives have a fitted effect of over 45% in size); conditions: N2a mouse neuroblastoma cell viability; activity change, negative = cytotoxicity: at 92.2 µM (top of the series)
Procedure, shortened: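 CellTiter-Glo ATP luminescence, read 20 min after reagent at room temperature, reported viability following 40 h compound treatment at 37 °C. N2a mouse neuroblastoma cells seeded 1500/well; Hill equation gave AC50.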

[8] = Cell Viability - H-4-II-E (AID 543; active = well fitted curve in the direction sought with a large enough effect; an effect the other way counts as inactive or inconclusive;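 also: cells exposed to compound for 40 hours; nearly all actives have a fitted effect of over 35% in size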)
Procedure, shortened: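 CellTiter-Glo luminescence (intracellular ATP) measured after 40 h compound exposure at 37 °C in H-4-II-E rat hepatoma cells seeded at 1500/well. Values are AC50s fitted with the standard Hill equation.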

[9] = Cell Viability - Renal Proximal Tubule (AID 545; active = well fitted curve in the direction sought with a large enough effect; an effect the other way counts as inactive or inconclusive;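 also: cells exposed to compound for 40 hours; nearly all actives have a fitted effect of over 40% in size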)
Procedure, shortened: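 Rat kidney proximal tubule cells, freshly isolated; 1000 cells/well, 5 hr settle, compound 40 hr 37 °C. CellTiter-Glo 20 min RT, luminescence read. AC50 by standard Hill fit.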

[10] = Cell Viability - Mesenchymal (AID 546; active = well fitted curve in the direction sought with a large enough effect; an effect the other way counts as inactive or inconclusive;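 also: cells exposed to compound for 40 hours before reading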)
Procedure, shortened: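 Human renal mesenchymal cells (glomerulus-derived), 1000 cells/well, 5 hr 37 °C pre-incubation; compound 40 hr, 37 °C; CellTiter-Glo, 20 min RT; luminescence; AC50 via Hill equation.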

[11] = biological target: Bile acid receptor (Homo sapiens) (UniProt Q96RI1); assay: qHTS assay for small molecule antagonists of farnesoid X receptor signaling (AID 588526)
Sequence of Bile acid receptor (Homo sapiens) (Q96RI1 whole entry, looked up): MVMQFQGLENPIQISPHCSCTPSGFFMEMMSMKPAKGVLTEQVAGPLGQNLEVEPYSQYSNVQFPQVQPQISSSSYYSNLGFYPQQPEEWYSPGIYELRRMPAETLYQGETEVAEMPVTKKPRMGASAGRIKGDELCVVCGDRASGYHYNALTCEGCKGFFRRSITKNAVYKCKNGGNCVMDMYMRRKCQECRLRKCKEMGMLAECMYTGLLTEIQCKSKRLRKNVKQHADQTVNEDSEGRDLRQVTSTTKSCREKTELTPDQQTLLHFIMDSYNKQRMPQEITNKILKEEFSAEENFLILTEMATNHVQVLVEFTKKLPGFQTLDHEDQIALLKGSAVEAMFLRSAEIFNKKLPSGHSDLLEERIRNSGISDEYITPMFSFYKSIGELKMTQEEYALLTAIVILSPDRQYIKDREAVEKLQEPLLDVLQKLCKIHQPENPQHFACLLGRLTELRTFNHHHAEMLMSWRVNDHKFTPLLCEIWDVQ
Procedure, shortened: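 Antagonist mode: titrated compounds tested against chenodeoxycholic acid stimulation (normalized to 50 uM CDCA and DMSO) in GeneBLAzer HEK293T cells for 16 h. Beta-lactamase read by CCF4 fluorescence; IC50 from Hill fits.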

[12] = biological target: Peroxisome proliferator-activated receptor delta (Homo sapiens) (UniProt Q03181); assay: qHTS assay for small molecule agonists of peroxisome proliferator-activated receptor delta signaling (AID 588534)
Sequence of Peroxisome proliferator-activated receptor delta (Homo sapiens) (Q03181 whole entry, looked up): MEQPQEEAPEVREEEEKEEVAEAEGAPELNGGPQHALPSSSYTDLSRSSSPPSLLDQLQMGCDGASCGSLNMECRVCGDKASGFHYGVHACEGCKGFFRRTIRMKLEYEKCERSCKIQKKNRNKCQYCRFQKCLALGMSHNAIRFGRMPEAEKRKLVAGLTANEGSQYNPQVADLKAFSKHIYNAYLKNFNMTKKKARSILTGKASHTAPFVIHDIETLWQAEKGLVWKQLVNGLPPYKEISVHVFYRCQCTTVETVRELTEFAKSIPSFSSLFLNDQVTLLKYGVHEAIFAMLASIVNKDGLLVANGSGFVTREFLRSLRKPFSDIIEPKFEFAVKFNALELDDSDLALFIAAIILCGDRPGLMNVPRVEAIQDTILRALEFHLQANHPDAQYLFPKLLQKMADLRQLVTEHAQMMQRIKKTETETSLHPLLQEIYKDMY
Procedure, shortened: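 Agonist-mode beta-lactamase reporter readout (CCF4 dye, 2 h at RT) after 18 h at 37 °C exposure to a titration; Hill-equation fitting gave EC50 and maximal response.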

[13] = biological target: Vitamin D3 receptor (Homo sapiens) (UniProt P11473); assay: qHTS assay for small molecule agonists of vitamin D receptor signaling (AID 588543)
Sequence of Vitamin D3 receptor (Homo sapiens) (P11473 whole entry, looked up): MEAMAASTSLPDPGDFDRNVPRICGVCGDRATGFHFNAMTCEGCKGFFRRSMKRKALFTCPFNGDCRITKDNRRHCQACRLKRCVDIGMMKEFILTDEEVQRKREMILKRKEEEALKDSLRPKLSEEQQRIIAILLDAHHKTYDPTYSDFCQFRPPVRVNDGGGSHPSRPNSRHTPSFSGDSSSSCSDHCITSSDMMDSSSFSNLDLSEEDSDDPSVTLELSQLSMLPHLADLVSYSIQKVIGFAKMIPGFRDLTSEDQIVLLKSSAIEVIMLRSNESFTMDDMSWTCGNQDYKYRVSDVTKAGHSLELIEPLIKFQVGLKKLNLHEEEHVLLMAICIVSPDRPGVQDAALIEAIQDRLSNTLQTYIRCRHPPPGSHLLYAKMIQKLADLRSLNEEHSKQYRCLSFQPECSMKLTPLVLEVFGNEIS
Procedure, shortened: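 β-lactamase reporter, VDR-UAS-bla HEK293T, agonist mode. Cells plated 5 h at 37 °C, compound titration 16 h at 37 °C, CCF4 dye 2 h RT, ratio 460/530 nm. Hill fit → EC50, efficacy vs 50 nM 1α,25-(OH)2D3.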

[14] = qHTS assay for small molecule agonists of retinoid X receptor alpha signaling (AID 588544); conditions: HEK293T RXRa-UAS-bla, beta-lactamase reporter, 18 h; 530 nm emission
[15] = biological target: Thyroid hormone receptor beta (Homo sapiens) (UniProt P10828); assay: qHTS assay for small molecule agonists of thyroid hormone receptor beta signaling (AID 588545)
Sequence of Thyroid hormone receptor beta (Homo sapiens) (P10828 whole entry, looked up): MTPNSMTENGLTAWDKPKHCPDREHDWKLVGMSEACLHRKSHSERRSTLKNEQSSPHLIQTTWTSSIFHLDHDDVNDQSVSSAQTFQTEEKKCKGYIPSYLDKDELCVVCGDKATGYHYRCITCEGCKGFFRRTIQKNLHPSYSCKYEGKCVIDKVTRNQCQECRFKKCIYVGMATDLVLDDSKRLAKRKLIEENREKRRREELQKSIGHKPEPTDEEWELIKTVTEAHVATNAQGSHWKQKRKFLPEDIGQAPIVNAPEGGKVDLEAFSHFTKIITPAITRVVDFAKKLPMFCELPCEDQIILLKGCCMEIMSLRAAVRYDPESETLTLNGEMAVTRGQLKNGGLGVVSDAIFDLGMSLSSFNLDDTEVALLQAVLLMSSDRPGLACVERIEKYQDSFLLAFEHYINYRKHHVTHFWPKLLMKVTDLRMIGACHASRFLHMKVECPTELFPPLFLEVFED
Procedure, shortened: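 TR-UAS-bla GripTite HEK 293 cells (2500/well, medium with 2% charcoal/dextran FBS) were treated in agonist mode for 18 h at 37 C, titrated. Beta-lactamase was read by CCF4 ratio after 2 h; normalized to 10 nM T3 (100%) and DMSO, Hill-fitted for EC50 and efficacy.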

[16] = qHTS assay for small molecule antagonists of retinoid X receptor alpha signaling (AID 588546); conditions: HEK293T RXRa-UAS-bla, beta-lactamase ratio, antagonist mode; measured here: W530 green channel, cytotoxicity proxy;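 also: cells stimulated with 9-cis-retinoic acid as agonist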
Procedure, shortened: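 Beta-lactamase reporter inhibition, read as CCF4 fluorescence ratio (ex 405, em 460/530 nm) after 2 h at RT. HEK293T UAS-bla cells, 2500/well, were stimulated with 9-cis-RA at 500 or 100 nM final alongside test compound for 18 h at 37 C.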

[17] = biological target: Thyroid hormone receptor beta (Homo sapiens) (UniProt P10828); assay: qHTS assay for small molecule antagonists of thyroid hormone receptor beta signaling (AID 588547; active = well fitted inhibition curve with a large enough effect in the signal ratio, with a control signal flat, not every such curve was filed as active; the % refers to the signal ratio;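 also: cells stimulated with 0.4 nM T3 agonist during compound exposure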); conditions: TR-UAS-bla HEK293, beta-lactamase ratio, antagonist mode, 18 h
Procedure, shortened: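 TR-UAS-bla GripTite HEK293 cells in 2% charcoal/dextran FBS medium; compounds 0.59 nM to 92 uM with T3 at 0.4nM final, 18 h at 37 C. Beta-lactamase read by CCF4 fluorescence (460/530 nm); Hill fits gave IC50 and efficacy.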

[18] = biological target: Voltage-gated inwardly rectifying potassium channel KCNH2 (Homo sapiens) (UniProt Q12809); assay: qHTS Assay for Small Molecule Inhibitors of the Human hERG Channel Activity (AID 588834; active = well fitted curve in the direction sought with a large enough effect; an effect the other way counts as inactive or inconclusive;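 also: top concentration of the series differs between compounds; lower thallium flux fluorescence means stronger hERG block; nearly all actives have a fitted effect of over 50% in size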)
Sequence of Voltage-gated inwardly rectifying potassium channel KCNH2 (Homo sapiens) (Q12809 whole entry, looked up): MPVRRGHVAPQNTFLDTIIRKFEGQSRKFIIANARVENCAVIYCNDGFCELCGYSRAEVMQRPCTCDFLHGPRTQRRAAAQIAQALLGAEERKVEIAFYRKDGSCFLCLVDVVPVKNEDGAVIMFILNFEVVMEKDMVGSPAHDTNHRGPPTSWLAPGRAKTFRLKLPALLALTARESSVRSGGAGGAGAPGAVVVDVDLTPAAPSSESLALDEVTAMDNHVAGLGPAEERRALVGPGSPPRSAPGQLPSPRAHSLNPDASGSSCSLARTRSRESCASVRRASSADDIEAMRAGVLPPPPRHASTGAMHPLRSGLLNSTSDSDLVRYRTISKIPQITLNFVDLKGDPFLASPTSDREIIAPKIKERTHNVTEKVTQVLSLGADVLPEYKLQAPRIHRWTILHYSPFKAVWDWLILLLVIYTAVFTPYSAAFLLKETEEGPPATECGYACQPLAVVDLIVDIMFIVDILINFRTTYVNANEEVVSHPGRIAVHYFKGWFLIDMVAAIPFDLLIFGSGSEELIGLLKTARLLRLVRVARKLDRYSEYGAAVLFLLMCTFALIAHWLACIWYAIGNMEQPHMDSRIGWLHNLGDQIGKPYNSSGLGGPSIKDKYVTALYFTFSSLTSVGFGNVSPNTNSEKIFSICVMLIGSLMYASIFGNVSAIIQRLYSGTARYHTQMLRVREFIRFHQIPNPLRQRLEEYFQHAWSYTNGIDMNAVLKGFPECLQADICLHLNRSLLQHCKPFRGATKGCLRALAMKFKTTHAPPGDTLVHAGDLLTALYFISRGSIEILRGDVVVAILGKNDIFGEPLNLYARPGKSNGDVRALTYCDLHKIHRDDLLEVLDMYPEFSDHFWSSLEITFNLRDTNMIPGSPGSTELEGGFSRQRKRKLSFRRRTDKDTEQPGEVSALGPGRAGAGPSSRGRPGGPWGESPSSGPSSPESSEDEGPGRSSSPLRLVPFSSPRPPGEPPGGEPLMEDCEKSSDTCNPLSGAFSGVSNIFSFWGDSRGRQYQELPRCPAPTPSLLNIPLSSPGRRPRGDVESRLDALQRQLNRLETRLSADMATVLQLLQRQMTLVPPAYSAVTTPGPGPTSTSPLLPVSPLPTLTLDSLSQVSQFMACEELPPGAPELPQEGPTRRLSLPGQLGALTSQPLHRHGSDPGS
Procedure, shortened: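 Thallium-flux (FluxOR) read-out on FDSS: fluorescence read 10 s before and 2 min after stimulation buffer. hERG-BacMam-transduced U2OS cells, compound exposure about 10 min. AC50 by standard Hill equation.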

[19] = qHTS assay for small molecule activators of the p53 signaling pathway (AID 651743; active = well fitted activation curve with a large enough effect in the signal ratio, not every such curve was filed as active; the % refers to the signal ratio); conditions: HCT-116 p53RE-bla, beta-lactamase FRET ratio, 16 h; activation: stronger effect = higher value
Procedure, shortened: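 Following 16 hours of compound exposure at 37 C, HCT-116 cells bearing the p53RE-bla reporter were loaded with LiveBLAzer B/G FRET substrate for 2 hours at room temperature and fluorescence intensity was recorded.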

Q: With `C[C@@H](Cc1ccc(O)cc1)NC[C@@H](O)c1cc(O)cc(O)c1` as the molecule, how does the outcome [1] read?
A: Its outcome is “inactive”.

Q: What about the Potency (CP297) of the same molecule?
A: Its Potency is “inactive”.

Q: With `C[C@@H]1O[C@@H](O[C@H]2C[C@@H](O)[C@@]3(CO)[C@H]4[C@H](O)C[C@]5(C)[C@@H](C6=CC(=O)OC6)CC[C@]5(O)[C@H]4CC[C@@]3(O)C2)[C@@H](O)[C@H](O)[C@H]1O` as the molecule, how does the Potency (CP297) read?
A: The Potency was “inactive”.

Q: Which outcome [1] does the source give for `O=C1C[C@@H]2OCC=C3CN4CC[C@]56c7ccccc7N1[C@@H]5[C@@H]2[C@H]3C[C@H]46` (tested in a mixture with another compound) here?
A: Its outcome is “inactive”.

Q: Which results are given for `C=C[C@@H]1CN2CC[C@H]1C[C@H]2[C@H](O)c1ccnc2ccccc12`?
A: outcome [1]: inactive; Potency (CP297): 0.757 µM (active)

Q: For `C(CCOCC1CO1)COCC1CO1` (stereo not given), which Potency [2] is on record?
A: Its Potency is > 92 µM (inactive).

Q: What about the Potency [3] of the same molecule?
A: Its Potency is > 92 µM (inactive).

Q: What about the Potency [4] of the same molecule?
A: The Potency was > 92 µM (inactive).

Q: What about the Potency [5] of the same molecule?
A: Its Potency is > 92 µM (inactive).

Q: What about the Potency [6] of the same molecule?
A: Its Potency is 27.7 µM (inactive).

Q: And the Potency [7]?
A: Its Potency is “inactive”.

Q: What about the Potency [8] of the same molecule?
A: The Potency was “inactive”.

Q: What about the outcome [9] of the same molecule?
A: Its outcome is “inactive”.

Q: What about the Potency [10] of the same molecule?
A: The Potency was “inactive”.

Q: And the outcome [11]?
A: Its outcome is “inactive”.

Q: And the outcome [12]?
A: The outcome was “inactive”.

Q: And the outcome [13]?
A: Its outcome is “inactive”.

Q: And the max response [14]?
A: Its max response is -1.76%.

Q: What about the Potency [15] of the same molecule?
A: The Potency was “inactive”.

Q: And the max response [16]?
A: The max response was 5.96%.

Q: What about the activity change % (negative = inhibition) [17] of the same molecule?
A: Its activity change % (negative = inhibition) is 16.3% (inactive).

Q: What about the Potency [18] of the same molecule?
A: The Potency was “inactive”.

Q: What about the activation [19] of the same molecule?
A: Its activation is 15.9% (inactive).

Q: For `CCCCCc1cc(O)cc(O)c1`, which Potency [2] is on record?
A: Its Potency is > 92 µM (inactive).

Q: And the Potency [3]?
A: The Potency was > 92 µM (inactive).

Q: And the Potency [4]?
A: The Potency was > 92 µM (inactive).

Q: What about the Potency [5] of the same molecule?
A: Its Potency is > 92 µM (inactive).

Q: What about the Potency [6] of the same molecule?
A: Its Potency is > 92 µM (inactive).

Q: And the Potency [7]?
A: The Potency was “inactive”.

Q: And the Potency [8]?
A: Its Potency is “inactive”.

Q: And the outcome [9]?
A: Its outcome is “inactive”.

Q: What about the Potency [10] of the same molecule?
A: The Potency was “inactive”.

Q: And the outcome [11]?
A: The outcome was “inactive”.

Q: What about the outcome [12] of the same molecule?
A: Its outcome is “inactive”.

Q: And the outcome [13]?
A: Its outcome is “inactive”.

Q: What about the max response [14] of the same molecule?
A: The max response was 0.917%.

Q: And the Potency [15]?
A: Its Potency is “inactive”.

Q: What about the max response [16] of the same molecule?
A: The max response was -2.02%.

Q: And the activity change % (negative = inhibition) [17]?
A: Its activity change % (negative = inhibition) is -2.41% (inactive).

Q: What about the Potency [18] of the same molecule?
A: The Potency was “inactive”.

Q: And the activation [19]?
A: Its activation is -2.37% (inactive).

Q: What does the source list for `c1ccoc1`?
A: Potency [2]: > 92 µM (inactive); Potency [3]: > 92 µM (inactive); Potency [4]: > 92 µM (inactive); Potency [5]: > 92 µM (inactive); Potency [6]: > 92 µM (inactive); Potency [7]: inactive; Potency [8]: inactive; outcome [9]: inactive; Potency [10]: inactive; outcome [11]: inactive; outcome [12]: inactive; outcome [13]: inactive; max response [14]: -15.5%; Potency [15]: inactive; max response [16]: 1%; activity change % (negative = inhibition) [17]: 20.3% (inactive); Potency [18]: inactive; activation [19]: 1.16% (inactive)
